Data: PubChem BioAssay (EPA / NIEHS)
Activity calls are given as the source filed them. Rule for the calls: active = hit-call score of the fitted dose curve at least 0.9, where 1 is the maximum; inactive = score below 0.9.

Legend:
[1] = target: Bile acid receptor (Homo sapiens) (UniProt Q96RI1); experiment: ATG_IR1_CIS: Attagene CIS-FACTORIAL HepG2 Assay for human Nuclear Receptor Subfamily 1 Group H Member 4 (NR1H4), IR1 submotif (AID 2282946); settings: IR1 reporter transcription, actives raise or lower the signal
Sequence of Bile acid receptor (Homo sapiens) (Q96RI1 whole entry, looked up): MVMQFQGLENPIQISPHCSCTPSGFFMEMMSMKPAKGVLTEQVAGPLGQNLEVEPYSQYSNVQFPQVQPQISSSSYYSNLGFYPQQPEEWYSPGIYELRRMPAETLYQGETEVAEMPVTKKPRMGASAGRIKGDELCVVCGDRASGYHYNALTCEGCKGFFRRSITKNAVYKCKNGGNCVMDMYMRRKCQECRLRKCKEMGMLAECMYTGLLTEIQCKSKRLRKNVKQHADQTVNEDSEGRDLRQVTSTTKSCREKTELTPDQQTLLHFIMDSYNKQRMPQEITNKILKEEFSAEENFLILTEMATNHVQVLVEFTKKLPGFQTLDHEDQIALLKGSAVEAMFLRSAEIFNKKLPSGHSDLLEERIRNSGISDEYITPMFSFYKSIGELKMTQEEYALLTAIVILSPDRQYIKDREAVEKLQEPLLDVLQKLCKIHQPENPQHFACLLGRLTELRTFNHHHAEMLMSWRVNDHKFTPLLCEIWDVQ
In short: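 Transient MRTU transfection, HepG2; 24 h dosing; RNA → RT-PCR → 6-FAM primer extension → HpaI digest → capillary electrophoresis fluorescence. Gain/loss of signal fitted relative to DMSO.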

[2] = ATG_M_32_CIS: Attagene CIS-FACTORIAL HepG2 Assay for M32 Transcription Factor (Internal Marker) (AID 2282949); settings: HepG2 Attagene cis-factorial M32 reporter, mRNA; actives raise or lower the signal;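 note: background control marker of the multiplexed CIS panel rather than a real target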
In short: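 HepG2 cells transiently transfected with multiplexed cis-regulated reporter units, dosed 24 h. Reporter mRNA quantified by RT-PCR, 6-FAM labelling, HpaI digestion and capillary electrophoresis; bidirectional fit vs DMSO.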

[3] = ATG_M_06_CIS: Attagene CIS-FACTORIAL HepG2 Assay for M06 Transcription Factor (Internal Marker) (AID 2282950); settings: HepG2 Attagene CIS-FACTORIAL M06 internal marker reporter; actives raise or lower the signal
In short: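 Steps: transfect HepG2 with multiplexed cis-element reporter constructs; dose chemical 24 h; extract RNA with DNase treatment; reverse-transcribe, PCR-amplify, 6-FAM label, HpaI digest; separate fragments by capillary electrophoresis. Activity fitted both directions versus DMSO.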

[4] = target: Hypoxia-inducible factor 1-alpha (Homo sapiens) (UniProt Q16665); experiment: ATG_HIF1a_CIS: Attagene CIS-FACTORIAL HepG2 Assay for human Hypoxia Inducible Factor 1 (HIF1A) (AID 2282951); settings: HepG2 Attagene cis-factorial HIF1a reporter transcription; actives raise or lower the signal
Sequence of Hypoxia-inducible factor 1-alpha (Homo sapiens) (Q16665 whole entry, looked up): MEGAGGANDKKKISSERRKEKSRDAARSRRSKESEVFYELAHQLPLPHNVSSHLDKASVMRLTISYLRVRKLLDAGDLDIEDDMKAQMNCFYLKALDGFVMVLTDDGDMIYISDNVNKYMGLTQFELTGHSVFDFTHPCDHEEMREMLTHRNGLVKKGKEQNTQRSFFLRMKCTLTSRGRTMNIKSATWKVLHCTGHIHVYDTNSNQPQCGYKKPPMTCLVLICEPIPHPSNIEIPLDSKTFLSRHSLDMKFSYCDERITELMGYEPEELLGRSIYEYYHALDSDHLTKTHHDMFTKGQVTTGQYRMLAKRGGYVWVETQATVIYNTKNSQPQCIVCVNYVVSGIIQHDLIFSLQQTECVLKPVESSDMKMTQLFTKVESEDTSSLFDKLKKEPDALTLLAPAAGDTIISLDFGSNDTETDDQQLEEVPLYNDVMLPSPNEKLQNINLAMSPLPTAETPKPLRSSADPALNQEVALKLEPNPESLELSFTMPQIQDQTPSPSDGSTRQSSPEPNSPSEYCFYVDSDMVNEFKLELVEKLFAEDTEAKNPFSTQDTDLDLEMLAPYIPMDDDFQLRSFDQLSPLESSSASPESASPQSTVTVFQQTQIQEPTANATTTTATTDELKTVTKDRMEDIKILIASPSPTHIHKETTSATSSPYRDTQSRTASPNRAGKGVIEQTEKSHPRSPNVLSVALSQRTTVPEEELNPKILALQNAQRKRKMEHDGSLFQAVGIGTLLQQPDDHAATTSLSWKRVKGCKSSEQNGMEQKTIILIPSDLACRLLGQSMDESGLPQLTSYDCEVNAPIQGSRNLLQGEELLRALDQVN
In short: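 Activity is fitted in both directions relative to DMSO. Reporter transcripts are read by RT-PCR, fluorescent primer extension and capillary electrophoresis after 24 h chemical treatment. The cells are HepG2 carrying transiently transfected cis-element-driven reporter units responding to endogenous factors.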

[5] = target: Hepatocyte nuclear factor 6 (Homo sapiens) (UniProt Q9UBC0); experiment: ATG_HNF6_CIS: Attagene CIS-FACTORIAL HepG2 Assay for human Hepatocyte Nuclear Factor 6 (HNF6) (AID 2282952); settings: HepG2 Attagene cis-factorial HNF6 reporter transcription; actives raise or lower the signal
Sequence of Hepatocyte nuclear factor 6 (Homo sapiens) (Q9UBC0 whole entry, looked up): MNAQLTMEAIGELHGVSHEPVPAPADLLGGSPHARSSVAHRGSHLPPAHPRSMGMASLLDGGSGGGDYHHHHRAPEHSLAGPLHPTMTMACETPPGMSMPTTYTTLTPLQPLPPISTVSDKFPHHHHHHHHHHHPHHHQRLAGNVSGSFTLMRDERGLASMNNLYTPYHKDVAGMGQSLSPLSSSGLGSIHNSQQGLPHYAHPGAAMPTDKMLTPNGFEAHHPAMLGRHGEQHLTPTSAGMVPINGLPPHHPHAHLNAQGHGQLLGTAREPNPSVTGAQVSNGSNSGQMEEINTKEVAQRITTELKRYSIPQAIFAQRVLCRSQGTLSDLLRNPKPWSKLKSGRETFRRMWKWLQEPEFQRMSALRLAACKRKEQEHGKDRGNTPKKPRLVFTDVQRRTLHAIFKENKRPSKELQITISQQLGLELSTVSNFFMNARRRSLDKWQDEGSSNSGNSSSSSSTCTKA
In short: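 HepG2, transient MRTU transfection (cis promoters); 24 h chemical exposure; total RNA → oligo(dT) RT → PCR → 6-FAM labelling → HpaI cut → CE; bidirectional fit vs DMSO.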

[6] = target: Heat shock factor protein 1 (Homo sapiens) (UniProt Q00613); experiment: ATG_HSE_CIS: Attagene CIS-FACTORIAL HepG2 Assay for human Heat Shock Transcription Factor 1 (HSE) (AID 2282953); settings: HepG2 HSE cis-reporter, Attagene RNA transcription; actives raise or lower the signal
Sequence of Heat shock factor protein 1 (Homo sapiens) (Q00613 whole entry, looked up, the tested form may be a part): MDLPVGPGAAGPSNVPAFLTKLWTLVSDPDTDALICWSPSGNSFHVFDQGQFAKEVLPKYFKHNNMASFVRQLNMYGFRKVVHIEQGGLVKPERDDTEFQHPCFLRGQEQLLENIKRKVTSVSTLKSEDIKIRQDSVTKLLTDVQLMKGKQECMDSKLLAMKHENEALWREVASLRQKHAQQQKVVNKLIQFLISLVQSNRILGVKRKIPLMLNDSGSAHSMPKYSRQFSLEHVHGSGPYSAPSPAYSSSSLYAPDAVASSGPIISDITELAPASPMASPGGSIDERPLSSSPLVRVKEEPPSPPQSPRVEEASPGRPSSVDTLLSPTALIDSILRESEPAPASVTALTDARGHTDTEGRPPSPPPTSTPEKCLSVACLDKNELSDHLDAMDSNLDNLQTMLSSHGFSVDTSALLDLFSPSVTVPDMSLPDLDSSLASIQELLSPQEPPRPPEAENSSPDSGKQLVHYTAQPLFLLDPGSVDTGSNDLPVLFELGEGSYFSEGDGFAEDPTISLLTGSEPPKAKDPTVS
In short: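 Cells were transfected with cis-element-driven reporter constructs, dosed for 24 h, then total RNA was reverse-transcribed and reporter cDNA amplified, FAM-labelled and digested with HpaI. Fragments were resolved by capillary electrophoresis; gain or loss was fitted against DMSO.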

[7] = ATG_MRE_CIS: Attagene CIS-FACTORIAL HepG2 Assay for human Metal Responsive Element (MRE) (AID 2282954); settings: HepG2 MRE cis-reporter transcription, Attagene multiplex; actives raise or lower the signal
In short: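 Step one: transfect HepG2 with cis-regulated reporter units. Step two: dose 24 h. Step three: isolate RNA, RT-PCR, 6-FAM label, HpaI digest, capillary electrophoresis. Fit bidirectionally to DMSO.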

[8] = ATG_GRE_CIS: Attagene CIS-FACTORIAL HepG2 Assay for human Glucocorticoid Response Elements (GRE) (AID 2282947); settings: HepG2 GRE cis-reporter, Attagene multiplex mRNA; actives raise or lower the signal
In short: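 Following 24 h chemical exposure of transiently transfected HepG2 cells, total RNA was reverse-transcribed and reporter cDNA amplified, fluorescently labelled and sized by capillary electrophoresis. Signal gain or loss was fitted relative to DMSO vehicle.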

[9] = ATG_ISRE_CIS: Attagene CIS-FACTORIAL HepG2 Assay for human Interferon Regulatory Factor 1 (IRF1) binding to an Interferon-Stimulated Response Element (ISRE) (AID 2282948); settings: HepG2 ISRE cis-reporter (Attagene), mRNA transcription readout; actives raise or lower the signal
In short: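 Quantitation relies on labelled RT-PCR fragments separated by capillary electrophoresis. Human HepG2 cells bearing cis-promoter reporter constructs were treated 24 h; DMSO served as baseline for bidirectional fitting.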

[10] = ATG_PBREM_CIS: Attagene CIS-FACTORIAL HepG2 Assay for human Phenobarbital-responsive Enhancer Module (PBREM) (AID 2282955); settings: HepG2 PBREM cis-reporter, Attagene multiplexed transcription; actives raise or lower the signal
In short: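 Endogenous transcription factor activity was read from reporter transcripts in transiently transfected human HepG2 liver cells after 24 h dosing. RT-PCR products were fluorescently labelled, HpaI-cut and sized by capillary electrophoresis; activity fitted bidirectionally against DMSO baseline.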

Measured: AC50

CCCCCCCC(C)=O
not listed: [8] | [9] | [10]
inactive: all other assays above

CC1OC1C1CCC2(C)OC2C1 (stereo not given)
not listed: [1]
inactive: all other assays above

CC(C)c1ccc2c(c1)CC[C@H]1[C@](C)(CN)CCC[C@]21C
active: [6] 6.29 µM | [7] 5.77 µM
inactive: [1] | [9] | [2] | [3] | [5]

Cc1cc(C)c(C)c(C)c1
not listed: [6] | [8]
inactive: all other assays above

CC[C@H]1OC(=O)[C@H](C)[C@@H](O[C@H]2C[C@@](C)(OC)[C@@H](O)[C@H](C)O2)[C@H](C)[C@@H](O[C@@H]2O[C@H](C)C[C@H](N(C)C)[C@H]2O)[C@](C)(O)C[C@@H](C)C(=NOCOCCOC)[C@H](C)[C@@H](O)[C@]1(C)O
not listed: [4] | [8] | [10]
inactive: all other assays above

CCCCC(CC)CCC(CC(C)C)OS(=O)(=O)O (stereo not given)
not listed: [8]
inactive: all other assays above

Nc1ccc(Oc2ccc(N)c(N)c2)cc1
inactive: [1] | [2] | [4] | [5] | [7] | [10]

CCOC(=O)[C@H](C)O
not listed: [5] | [8]
inactive: all other assays above

C=C1[C@H]2CC[C@@H]3[C@H]2C(C)(C)CCC[C@]13C
not listed: [8]
inactive: all other assays above

CC(CC=O)CCCC(C)(C)O (stereo not given)
not listed: [1] | [10]
inactive: all other assays above

COCc1c(C(C)C)nc(C(C)C)c(/C=C/[C@@H](O)C[C@@H](O)CC(=O)O)c1-c1ccc(F)cc1
active: [7] 12.4 µM
not listed: [1]
inactive: all other assays above

C=C[Si](OC(C)=O)(OC(C)=O)OC(C)=O
not listed: [1]
inactive: all other assays above

CC(C)CCCCCOC(=O)CCS
not listed: [1]
inactive: all other assays above

COC(=O)c1cc(Cl)ccc1[N+](=O)[O-]
not listed: [1]
inactive: all other assays above

CCCCCCCC/C=C\CCCCCCCC(=O)OCCO
not listed: [1] | [5] | [10]
inactive: all other assays above

CC(C)(C)c1ccc(N)cc1
not listed: [1]
inactive: all other assays above

CCCCC(CC)COC(=O)c1ccccc1 (stereo not given)
not listed: [1]
inactive: all other assays above

O=C(C=Cc1ccccc1)OCc1ccccc1
not listed: [1]
inactive: all other assays above

CCCOC(=O)CCCCC(=O)OCCC
not listed: [1] | [5] | [10]
inactive: all other assays above

CCCCCC/C=C/C=O
not listed: [1] | [6]
inactive: all other assays above

CCCCC(CC)COC(=O)c1ccccc1O (stereo not given)
not listed: [1]
inactive: all other assays above

CN(C)c1ccc(C(=N)c2ccc(N(C)C)cc2)cc1
active: [9] 23 µM | [4] 0.816 µM | [6] 29.4 µM | [7] 6.69 µM | [10] 7.5 µM
inactive: [8] | [2] | [3] | [5]

CCOC(=O)Cc1cccc2ccccc12
not listed: [1] | [6]
inactive: all other assays above

S=C(NC1CCCCC1)NC1CCCCC1
not listed: [1]
inactive: all other assays above

c1ccc2c(c1)ccc1ncccc12
active: [9] 150 µM
not listed: [1]
inactive: all other assays above

C=C(C)C(=O)OCCOc1ccccc1
not listed: [1]
inactive: all other assays above

C=CC(C)(C)C
not listed: [1]
inactive: all other assays above
